In the supplement of paper PMC10849652:
Of roughly 7,900 targets only a part is listed; those with a hit were picked by preference. About 0.6% of all pairs of compound and target were hits. A number with no mark means an inactive call.

Legend:
Assay in all cases: log2 fold change, soluble protein after heating vs DMSO (PISA); higher = thermal stabilisation; K562 cells, 10 uM, 30 min; active = over 0.2 and 3.5 SD of the protein, either way, in both replicates (recomputed)
saracatinib = compound: CN1CCN(CCOc2cc(OC3CCOCC3)c3c(Nc4c(Cl)ccc5c4OCO5)ncnc3c2)CC1 [saracatinib]
Outline: (§1)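 Values are thermal stability changes relative to control samples and are taken from duplicates. They are stated as log2 fold changes. Before quantification by TMTpro 16plex LC-MS/MS with equalised channel sums, K562 cells at 2×10^6 cells/mL were treated with 10 μM compound for 30 min, heated in aliquots for 3 min across 48°C-58°C, pooled, extracted in PBS with 0.5% NP-40 at 4°C, and centrifuged at 21,000xg for 90 min to give the soluble supernatant.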

sotrastaurin = compound: CN1CCN(c2nc(C3=C(c4c[nH]c5ccccc45)C(=O)NC3=O)c3ccccc3n2)CC1 [sotrastaurin]
Outline: as §1

alvocidib = compound: CN1CC[C@H](c2c(O)cc(O)c3c(=O)cc(-c4ccccc4Cl)oc23)[C@H](O)C1 [alvocidib]
Outline: as §1

Tubastatin A = compound: CN1CCc2c(c3ccccc3n2Cc2ccc(C(=O)NO)cc2)C1 [Tubastatin A]
Outline: as §1

[1] = compound: CNC(=O)C1=CC=CC=C1NC2=NC(=NC=C2Cl)NC3=C(C=C(C=C3)N4CCOCC4)OC
Outline: as §1

defactinib = compound: CNC(=O)c1ccc(Nc2ncc(C(F)(F)F)c(NCc3nccnc3N(C)S(C)(=O)=O)n2)cc1 [defactinib]
Outline: as §1

rucaparib = compound: CNCc1ccc(-c2[nH]c3cc(F)cc4c3c2CCNC4=O)cc1 [rucaparib]
Outline: as §1

[2] = compound: CNc1nc(-c2ccc3c(N)n[nH]c3c2)cc(N2C[C@@H](C(=O)NC3CCCCC3)CC[C@H]2C)n1
Outline: as §1

encorafenib = compound: COC(=O)N[C@@H](C)CNc1nccc(-c2cn(C(C)C)nc2-c2cc(Cl)cc(NS(C)(=O)=O)c2F)n1 [encorafenib]
Outline: as §1

[3] = compound: COC(=O)[C@H](CCSC)NC(=O)C1=C(C=C(C=C1)NC[C@H](CS)N)C2=CC=CC=C2
Outline: as §1

Chain of UniProt P35520 (P35520 whole entry, looked up): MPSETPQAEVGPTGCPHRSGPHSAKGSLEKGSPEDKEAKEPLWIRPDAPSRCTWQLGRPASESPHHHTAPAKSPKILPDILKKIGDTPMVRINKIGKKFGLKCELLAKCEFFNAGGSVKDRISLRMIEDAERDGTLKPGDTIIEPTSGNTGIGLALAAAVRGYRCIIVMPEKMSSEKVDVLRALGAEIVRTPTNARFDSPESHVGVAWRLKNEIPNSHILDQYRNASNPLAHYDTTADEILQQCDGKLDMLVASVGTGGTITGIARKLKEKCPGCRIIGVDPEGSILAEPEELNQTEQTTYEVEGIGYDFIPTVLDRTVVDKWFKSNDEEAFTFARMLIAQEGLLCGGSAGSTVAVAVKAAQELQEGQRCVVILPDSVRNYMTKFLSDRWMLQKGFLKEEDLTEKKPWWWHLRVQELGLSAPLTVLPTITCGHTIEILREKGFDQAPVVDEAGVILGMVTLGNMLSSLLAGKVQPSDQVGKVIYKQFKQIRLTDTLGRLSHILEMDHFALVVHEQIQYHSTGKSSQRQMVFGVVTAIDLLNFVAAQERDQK
Chain of UniProt Q9NYV4 (Q9NYV4 whole entry, looked up): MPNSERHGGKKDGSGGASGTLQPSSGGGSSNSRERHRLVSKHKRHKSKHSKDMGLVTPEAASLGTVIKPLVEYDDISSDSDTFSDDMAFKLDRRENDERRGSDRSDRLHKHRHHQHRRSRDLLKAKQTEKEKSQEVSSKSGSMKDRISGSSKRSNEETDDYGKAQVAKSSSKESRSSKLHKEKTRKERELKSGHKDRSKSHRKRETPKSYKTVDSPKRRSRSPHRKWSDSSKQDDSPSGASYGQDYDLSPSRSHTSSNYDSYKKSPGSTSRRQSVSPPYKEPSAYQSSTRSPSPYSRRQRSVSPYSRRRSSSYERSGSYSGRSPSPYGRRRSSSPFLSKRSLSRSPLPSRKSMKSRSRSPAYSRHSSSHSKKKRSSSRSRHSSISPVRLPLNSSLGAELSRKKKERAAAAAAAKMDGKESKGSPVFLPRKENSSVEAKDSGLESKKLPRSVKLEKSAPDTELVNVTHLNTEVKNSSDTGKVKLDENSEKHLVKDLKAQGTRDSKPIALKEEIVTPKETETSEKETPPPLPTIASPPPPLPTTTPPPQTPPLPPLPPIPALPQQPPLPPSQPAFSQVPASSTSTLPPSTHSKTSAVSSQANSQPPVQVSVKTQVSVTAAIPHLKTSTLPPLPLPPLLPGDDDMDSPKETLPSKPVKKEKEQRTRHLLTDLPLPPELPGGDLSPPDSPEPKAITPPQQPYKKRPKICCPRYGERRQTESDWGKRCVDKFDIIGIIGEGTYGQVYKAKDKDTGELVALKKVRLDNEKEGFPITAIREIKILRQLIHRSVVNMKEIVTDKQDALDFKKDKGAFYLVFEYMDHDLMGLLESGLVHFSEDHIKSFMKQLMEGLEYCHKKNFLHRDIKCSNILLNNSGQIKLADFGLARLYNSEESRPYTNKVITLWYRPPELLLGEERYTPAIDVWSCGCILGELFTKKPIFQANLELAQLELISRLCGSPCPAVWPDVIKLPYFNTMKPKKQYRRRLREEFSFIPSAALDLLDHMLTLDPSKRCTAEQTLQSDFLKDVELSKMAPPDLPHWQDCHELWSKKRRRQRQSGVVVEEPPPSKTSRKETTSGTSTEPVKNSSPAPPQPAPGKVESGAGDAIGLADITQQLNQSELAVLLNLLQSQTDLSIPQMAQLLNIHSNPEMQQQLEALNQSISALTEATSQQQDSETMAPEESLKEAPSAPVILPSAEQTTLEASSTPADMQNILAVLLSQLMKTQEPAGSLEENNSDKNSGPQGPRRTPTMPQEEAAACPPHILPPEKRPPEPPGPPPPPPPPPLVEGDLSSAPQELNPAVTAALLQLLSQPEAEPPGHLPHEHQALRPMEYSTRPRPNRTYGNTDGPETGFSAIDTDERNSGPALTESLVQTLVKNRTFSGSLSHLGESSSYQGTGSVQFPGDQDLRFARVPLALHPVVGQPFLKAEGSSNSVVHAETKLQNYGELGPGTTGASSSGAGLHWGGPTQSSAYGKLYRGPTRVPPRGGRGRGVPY
Chain of UniProt Q96CF2 (Q96CF2 whole entry, looked up): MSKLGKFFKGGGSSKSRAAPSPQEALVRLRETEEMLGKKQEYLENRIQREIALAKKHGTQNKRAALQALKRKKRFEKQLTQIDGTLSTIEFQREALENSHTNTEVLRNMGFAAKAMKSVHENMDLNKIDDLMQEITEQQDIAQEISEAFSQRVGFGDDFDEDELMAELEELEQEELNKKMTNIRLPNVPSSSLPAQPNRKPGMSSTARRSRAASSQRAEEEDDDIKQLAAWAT
Chain of UniProt P35790 (P35790 whole entry, looked up): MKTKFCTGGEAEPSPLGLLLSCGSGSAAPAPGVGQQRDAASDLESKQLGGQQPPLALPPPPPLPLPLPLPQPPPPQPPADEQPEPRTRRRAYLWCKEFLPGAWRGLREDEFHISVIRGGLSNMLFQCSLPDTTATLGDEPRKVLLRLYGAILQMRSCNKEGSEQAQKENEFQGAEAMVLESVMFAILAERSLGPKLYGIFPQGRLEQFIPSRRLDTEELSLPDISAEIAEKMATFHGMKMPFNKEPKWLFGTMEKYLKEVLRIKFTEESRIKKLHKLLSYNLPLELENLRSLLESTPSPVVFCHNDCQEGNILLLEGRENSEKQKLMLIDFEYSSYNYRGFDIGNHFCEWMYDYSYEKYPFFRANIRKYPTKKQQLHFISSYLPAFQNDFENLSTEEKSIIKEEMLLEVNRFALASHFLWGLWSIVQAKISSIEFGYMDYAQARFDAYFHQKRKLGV
Chain of UniProt Q9H9S4 (Q9H9S4 whole entry, looked up): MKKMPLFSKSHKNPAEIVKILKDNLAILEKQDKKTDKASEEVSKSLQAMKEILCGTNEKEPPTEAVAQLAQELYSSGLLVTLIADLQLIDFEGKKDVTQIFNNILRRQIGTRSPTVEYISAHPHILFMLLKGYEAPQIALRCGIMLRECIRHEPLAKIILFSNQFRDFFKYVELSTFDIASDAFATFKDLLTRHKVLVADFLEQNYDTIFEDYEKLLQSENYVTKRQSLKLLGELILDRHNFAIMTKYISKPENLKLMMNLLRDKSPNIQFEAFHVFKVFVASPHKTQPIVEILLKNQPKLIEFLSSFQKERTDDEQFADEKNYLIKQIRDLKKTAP
Chain of UniProt Q14194 (Q14194 whole entry, looked up): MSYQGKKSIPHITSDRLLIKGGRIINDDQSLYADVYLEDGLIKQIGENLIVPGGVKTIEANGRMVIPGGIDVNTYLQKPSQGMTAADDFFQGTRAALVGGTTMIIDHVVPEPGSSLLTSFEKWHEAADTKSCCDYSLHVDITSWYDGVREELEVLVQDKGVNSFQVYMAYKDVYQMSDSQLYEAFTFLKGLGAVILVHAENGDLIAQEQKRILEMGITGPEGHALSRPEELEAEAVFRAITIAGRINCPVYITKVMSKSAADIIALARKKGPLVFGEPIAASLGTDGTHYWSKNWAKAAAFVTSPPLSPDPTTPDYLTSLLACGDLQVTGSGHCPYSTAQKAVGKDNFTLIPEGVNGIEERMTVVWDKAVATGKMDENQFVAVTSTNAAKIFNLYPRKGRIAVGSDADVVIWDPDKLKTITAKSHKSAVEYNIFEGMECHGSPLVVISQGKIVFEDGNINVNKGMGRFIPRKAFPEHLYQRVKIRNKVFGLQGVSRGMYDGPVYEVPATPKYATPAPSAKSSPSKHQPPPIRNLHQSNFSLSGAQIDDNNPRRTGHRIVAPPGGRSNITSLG
Chain of UniProt Q00587 (Q00587 whole entry, looked up): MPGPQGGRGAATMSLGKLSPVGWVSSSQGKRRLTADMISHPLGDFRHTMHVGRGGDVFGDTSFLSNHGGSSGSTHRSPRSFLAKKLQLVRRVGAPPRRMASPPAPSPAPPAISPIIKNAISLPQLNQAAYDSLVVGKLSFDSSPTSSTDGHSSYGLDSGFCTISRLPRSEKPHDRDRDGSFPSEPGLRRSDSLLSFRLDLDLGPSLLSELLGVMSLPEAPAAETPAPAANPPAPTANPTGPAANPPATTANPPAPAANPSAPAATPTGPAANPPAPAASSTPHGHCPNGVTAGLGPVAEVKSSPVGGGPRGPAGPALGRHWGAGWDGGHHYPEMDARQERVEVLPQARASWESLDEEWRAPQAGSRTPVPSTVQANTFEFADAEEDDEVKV
Chain of UniProt Q96LT7 (Q96LT7 whole entry, looked up): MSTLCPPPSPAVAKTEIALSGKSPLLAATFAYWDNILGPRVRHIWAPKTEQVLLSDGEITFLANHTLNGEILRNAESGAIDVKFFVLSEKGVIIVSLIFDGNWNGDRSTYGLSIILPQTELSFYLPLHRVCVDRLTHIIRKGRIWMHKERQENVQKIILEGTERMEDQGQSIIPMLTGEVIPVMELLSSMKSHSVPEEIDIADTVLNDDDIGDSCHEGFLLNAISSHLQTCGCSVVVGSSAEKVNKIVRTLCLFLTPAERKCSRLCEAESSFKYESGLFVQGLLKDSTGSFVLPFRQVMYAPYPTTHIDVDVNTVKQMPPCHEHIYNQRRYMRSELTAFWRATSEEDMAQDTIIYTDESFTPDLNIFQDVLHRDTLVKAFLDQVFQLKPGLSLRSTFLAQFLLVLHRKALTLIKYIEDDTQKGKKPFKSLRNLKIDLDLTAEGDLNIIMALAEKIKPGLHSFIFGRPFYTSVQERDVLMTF
Chain of UniProt P11802 (P11802 whole entry, looked up): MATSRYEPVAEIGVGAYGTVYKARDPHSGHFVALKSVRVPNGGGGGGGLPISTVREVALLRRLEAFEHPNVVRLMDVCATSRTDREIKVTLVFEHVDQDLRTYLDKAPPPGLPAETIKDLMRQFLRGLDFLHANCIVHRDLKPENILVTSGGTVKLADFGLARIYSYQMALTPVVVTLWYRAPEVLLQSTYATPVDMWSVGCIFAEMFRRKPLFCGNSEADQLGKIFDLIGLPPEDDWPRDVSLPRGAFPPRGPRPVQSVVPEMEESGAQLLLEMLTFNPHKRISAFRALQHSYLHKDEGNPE
Chain of UniProt P51636 (P51636 whole entry, looked up): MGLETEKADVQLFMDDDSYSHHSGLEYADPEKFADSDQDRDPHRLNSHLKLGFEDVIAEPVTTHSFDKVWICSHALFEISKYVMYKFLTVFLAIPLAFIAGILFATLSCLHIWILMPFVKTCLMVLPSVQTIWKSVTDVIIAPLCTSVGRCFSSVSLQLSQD

Target	log2 fold change (saracatinib)	log2 fold change (sotrastaurin)	log2 fold change (alvocidib)	log2 fold change (Tubastatin A)	log2 fold change [1]	log2 fold change (defactinib)	log2 fold change (rucaparib)	log2 fold change [2]	log2 fold change (encorafenib)	log2 fold change [3]
CA8 (UniProt P35219)	-0.054	-0.023	-0.127	0.084	0.118	-0.163	0.068	0.018	0.024	0.014
C16orf58 (UniProt Q96GQ5)	0.042	0.04	-0.032	-0.003	-0.005	-0.031	-0.012	-0.063	0.051	-0.02
C4orf33 (UniProt Q8N1A6)	-0.027	-0.091	-0.07	-0.024	0.048	-0.071	0.091	0.013	-0.076	0.042
CHP1 (UniProt Q99653)	-0.09	0.068	-0.046	0.041	0.085	-0.006	0.068	-0.219	-0.016	0.021
CFAP36 isoform 2 (UniProt Q96G28)	-0.01	-0.023	-0.132	0.116	0.1	0.13	0.064	-0.058	0.053	0.05
CASTOR2 (UniProt A6NHX0)	0.042	0.039	0.027	0.036	-0.082	-0.092	-0.048	0.032	0.04	0
CDC37L1 (UniProt Q7L3B6)	-0.003	0.021	-0.093	-0.308 (active)	0.002	0.059	-0.058	-0.013	0.005	0.018
CDKN2AIP (UniProt Q9NXV6)	0.057	0.023	0.018	0.013	0.052	0.055	-0.055	0.033	0.02	-0.029
CDC42BPA isoform 6 (UniProt Q5VT25)	-0.093	-0.47 (active)	-0.688 (active)	0.022	-0.037	-0.183	0.088	-0.031	0.06	-0.064
CD63 (UniProt P08962)	0.021	0.017	0.01	-0.005	0	-0.006	-0.018	-0.01	0.049	0.015
CDK12 (UniProt Q9NYV4)	-0.113	-0.406	0.122	0.165	-0.309	-0.052	0.072	0.003	0.09	0.157
CBS (UniProt P35520)	-0.009	0.011	-0.035	-0.069	-0.021	0.003	-0.061	-0.03	-0.001	-0.013
CHMP4C (UniProt Q96CF2)	0	0.042	0.02	-0.009	-0.173	-0.047	-0.032	-0.138	-0.097	0.007
CDK1 (UniProt P06493)	0.007	-0.045	-0.063	0.018	-0.043	-0.118	0.013	0.01	-0.01	0.003
CDC42EP1 (UniProt Q00587)	-0.017	0.025	-0.146	0.001	-0.303	-0.144	-0.002	0.016	-0.017	0.007
C19orf54 (UniProt Q5BKX5)	0.049	-0.221	0.178	0.092	0.002	-0.136	0.255	-0.108	0.005	-0.031
CASC3 (UniProt O15234)	-0.015	0.067	0.6 (active)	-0.06	0.021	0.323	0.158	-0.126	-0.089	0.073
CCNK isoform 4 (UniProt O75909)	-0.072	0.135	0.022	0.057	-0.147	0.043	0.066	-0.019	0.029	0.003
CPD (UniProt O75976)	-0.047	-0.011	-0.007	0.03	-0.002	-0.026	0.017	-0.006	0.042	0.012
CSTF3 (UniProt Q12996)	0.001	0.045	0.078	-0.08	0.043	0.173	0.088	-0.051	-0.022	0.002
CNN3 (UniProt Q15417)	0.063	-0.122	-0.017	0.02	0.036	-0.13	0.048	0.008	0.009	0
CS (UniProt O75390)	-0.001	0.02	-0.074	-0.015	0.011	-0.069	0.022	-0.055	-0.042	-0.002
C6orf120 (UniProt Q7Z4R8)	-0.097	0.008		0.041	-0.145	0.024	0.127	0.041	0.074	-0.045
CHKA (UniProt P35790)	0.028	0.107	0.064	0.148	-0.033	0.006	0.046	-0.027	-0.107	0.056
CAB39L (UniProt Q9H9S4)	0.043	-0.213		0.056	0.049	-0.09	0.003	0.015	-0.144	0.043
C9orf72 (UniProt Q96LT7)	0.071	0.129	-0.04	-0.126	-0.071	-0.056		-0.021		0
CAV2 (UniProt P51636)	-0.006	0.045		0.159	-0.019			0.013		
CRMP1 isoform 2 (UniProt Q14194)	-0.059	0.107	-0.052	0.025	0.024	-0.149		-0.041		0.025
CDK4 (UniProt P11802)	-0.03	-0.028	0.098		0.07	-0.039	0.051	-0.057	-0.008	-0.07
CASP8 isoform 9 (UniProt Q14790)	-0.032	-0.019		0.115	0.053	-0.1	0.011	0.04	0.044	0.037
